Results filed as inconclusive are left out. Calls of active or inactive are those of the source. The call rests on the fitted dose curve; in most records, active means well fitted curve in the direction sought with a large enough effect; inconclusive means small, poorly fitted or top-dose-only effect, or another doubt; inactive means no such curve, though single readings can be large or run the other way.

The nature of the experiment: qHTS screen for small molecules that inhibit ELG1-dependent DNA repair: SAR in Cell-Based Luciferin Counter Assay. As to conditions: cell-based luciferase counter-screen, luminescence; series mostly up to 45.7 µM; activity change, negative = inhibition: at the top concentration. From the text:
Cancer cells divide rapidly compared to normal cells in the body. During cell division, cancer cells need to duplicate their genome by DNA replication. The failure of genome duplication leads to cancer cells' death. Therefore, inhibitors of DNA replication could specifically kill cancer cells. Based on this concept, many chemotherapeutic agents were developed and have been used to treat cancer patients. However, there are a limited number of agents available in the clinical setting, and some of those that do exist have low efficacy and severe side effects. Therefore, if we can find the compounds that effectively block DNA replication either by directly damaging DNA or by inhibiting other cellular mechanisms, the options for cancer treatment will be broadened. With this in mind, we developed a quantitative high-throughput ELG1-luciferase reporter gene assay. Small molecules that specifically block ELG1 function in response to DNA damage can be identified by monitoring the suppression of luciferase activity. Since ELG1 defines a pathway for repairing DNA damage, agents blocking ELG1 function can be used to sensitize cancer cells to chemotherapeutic agents whose mechanism of action involves the induction of DNA damage. This assays is a counterscreen, that is more specifically, a cell-based luciferase assay following treatment with putative ELG1 antagonists to eliminate luciferase enhancers/inhibitors NIH Molecular Libraries Probe Production Network [MLPCN] NIH Chemical Genomics Center [NCGC] MLPCN Grant: R03 MH092164 Assay Provider: Kyungjae Myung, NHGRI, NIH
3 uL of substrate reagent will be pipetted into each well in 1536-well white, solid-bottom plates using a FRD dispenser, followed by addition of 23 nL of DMSO or compounds by pintool. After compound addition, 1 µL of luciferase will be added into the wells. The plates will be read in a ViewLux CCD-based plate reader.
A general note: Quantitative high-throughput screening tests each substance at several concentrations.
Take `O=C(/C=C/C#Cc1cccc(NS(=O)(=O)c2ccccc2)c1)NO`: the “activity change, negative = inhibition” value was -8.27% (inactive).

`Oc1ccc(/C=C/c2c(F)cccc2F)c2cccnc12`: the “activity change, negative = inhibition” value is 17.6% (inactive).

Regarding `CCCCCn1ncc2c3sc(C)cc3n(C)c2c1=O`, the “activity change, negative = inhibition” value is 79.8% (inactive).

In the case of `COc1ccc(-c2nc(-c3cccnc3)no2)cc1`, the “activity change, negative = inhibition” value was 49.3% (inactive).

For `O=C(Nc1ccccn1)c1sc2ccccc2c1Cl`, the “activity change, negative = inhibition” value is -47.7% (inactive).

As to `Cc1csc(CNc2ncnc3ccc(-c4ccoc4)cc23)c1`, the “activity change, negative = inhibition” value was -13.4% (inactive).

Consider `O=c1[nH]c(=O)n([C@@H]2C[C@H](O)[C@H](CO)O2)cc1C(F)(F)F`, for which the “activity change, negative = inhibition” value was -13.5% [at 15.7 µM] (inactive).

Regarding `COc1cc(C)c2c(=O)cc(-c3ccccc3)oc2c1`, the “activity change, negative = inhibition” value is 91.3% (inactive).

With `CC(C)CN(C)c1ccc(/C=C2\C=Cc3ccccc32)cc1`, the “activity change, negative = inhibition” value is 69.7% (inactive).

Turning to `COc1cc2c(cc1OC)C1C(=O)c3c(cc4c(c3O)C=CC(C)(C)O4)OC1CO2` (stereo not drawn), the “activity change, negative = inhibition” value was -5.64% (inactive).

Consider `CN(C)N=Nc1ccc(/C=C2\C=Cc3ccccc32)cc1`, for which the “activity change, negative = inhibition” value was 55.6% (inactive).

As for `N#Cc1ccc(-c2ccc(-c3nc4ccccc4c(=O)[nH]3)o2)cc1`, the “activity change, negative = inhibition” value is -16% (inactive).

On to `COc1ccc(C2CC(c3c(O)cc(C)oc3=O)=NCCS2)c(OC)c1` (stereo not drawn), for which the “activity change, negative = inhibition” value was 82.9% (inactive).

For `COc1ccc(C2=Nn3c(nnc3-c3ccccc3OC)SC2)cc1OC`, the “activity change, negative = inhibition” value was 39.9% (inactive).

Regarding `O=C(Cc1ccc(OCCCc2ccccc2)cc1)NO`, the “activity change, negative = inhibition” value was 60.9% (inactive).

For the molecule `CSc1ncnc2c1ncn2C1OC(CO)C(O)C1O` (stereo not drawn), the “activity change, negative = inhibition” value is -15.1% (inactive).

Take `c1cncc(CNc2ncnc3ccc(-c4ccoc4)cc23)c1`: the “activity change, negative = inhibition” value was -17.6% (inactive).

With `NC(=O)C1CCN(c2cc(-c3ccc4c(c3)OCCCO4)ncn2)CC1`, the “activity change, negative = inhibition” value was 62.6% (inactive).
